Out of some 52,000 compounds screened, about 4,300 (8.3%) were called active. Cut-off read from the data, not from the text of the source: active = survival mostly below about 52% (no sharp cut-off); inactive = mostly above about 56%. The list comes from a sample in which actives are over-represented; it also holds similar structures and randomly drawn compounds.
tested on: DeltatarO mutant; experiment: growth inhibition of S. aureus wild type versus tarO mutant, primary screen, teichoic acid synthesis inhibitors, RN4220, OD600 (AID 463173); conditions: OD600, 18 h, hits give low values, screened at 18.75 µg/mL (by protocol)

SMILES | survival
CCCC1=Nc2cc(C(=O)NC3CCCCC3)ccc2Sc2ccc(C)cc21 | 94% (inactive)
Cc1ccccc1NC(=O)N1CCCC(c2nc(-c3ccc(F)cc3)no2)C1 (centres undefined) | 93% (inactive)
CCOc1ccc(-c2cn3c(n2)sc2cc(C(=O)NCCCN4CCCCC4)ccc23)cc1 | -1% (active)
CC(C)(C)C1CCc2c(sc(NC(=O)c3ccncc3)c2C(=O)Nc2ccccc2Cl)C1 (centres undefined) | 71% (inactive)
CCn1cc(CNC(=O)c2cc(-c3ccc(C)cc3)nc3ccc(Br)cc23)c(C)n1 | 40% (active)
O=C1CS(=O)(=O)C2(C(=O)N(Cc3ccc(F)cc3)c3ccccc32)N1c1cccc(C(F)(F)F)c1 (centres undefined) | 124% (inactive)
O=C(Nc1ccccc1C(=O)OCc1cc(=O)n2c3c(sc2n1)CCCC3)c1ccc(Cl)cc1 | 0% (active)
COCCN(Cc1ccco1)C(=O)c1cc2c(Cl)nc3ccc(C)cc3c2s1 | 92% (inactive)
COc1cccc(C(=O)Nc2ccc(-c3nc4ccc(C)cc4s3)cc2)c1OC | 49% (inactive)
CCOc1ccccc1NC(=O)CSc1nc(-c2cccs2)cc(C(F)(F)F)n1 | 69% (inactive)
CCc1cccc(NC(=O)Cn2c(=O)n(-c3ccccc3C)c(=O)c3c2c2cc(C)ccc2n3C)c1 | 85% (inactive)
Cc1ccccc1OCCCCn1c(-c2ccc(Cl)cc2)nc2ccccc2c1=O | 71% (inactive)
CCOC(=O)c1ccc(NC(=O)CSc2nccn2Cc2ccc(OC)cc2)cc1 | 79% (inactive)
CCCCOC(=O)c1ccc(NC(=O)c2ccc3c(c2)CCCN3S(C)(=O)=O)cc1 | 96% (inactive)
N/C(=N/OC(=O)c1ccccc1)c1ccccn1 | 87% (inactive)
Cc1cc(O)c(C(c2ccc(F)cc2)N2CCCCC2)c(=O)n1Cc1ccco1 (centres undefined) | 75% (inactive)
CCOC(=O)Cn1c(C2CC(=O)N(c3ccc(C)cc3)C2)nc2ccccc21 (centres undefined) | 66% (inactive)
CCOc1ccc(NC(=O)CSc2oc(-c3cccs3)nc2S(=O)(=O)c2ccc(Cl)cc2)cc1 | 63% (inactive)
COc1ccc(C)cc1NC(=O)N(Cc1ccc(C)o1)C1CCN(C(C)=O)CC1 | 8% (active)
COc1ccccc1NC(=O)Cn1c(=O)n(Cc2ccc3c(c2)OCO3)c(=O)c2oc3ccccc3c21 | 77% (inactive)
O=C1CSC(=Nc2cccc(C(=O)O)c2)N1 | 82% (inactive)
Cc1cc(C)c2c(CC(=O)N(Cc3ccc(Cl)cc3)Cc3ccco3)coc2c1 | 57% (inactive)
Cc1ccc(Cl)cc1N1CCN(C(=O)C2CCN(Cc3nc(-c4ccc(Cl)cc4)oc3C)CC2)CC1 | -9% (active)
Cc1ccc(N2CC(NC(=O)/C=C\c3ccc4c(c3)OCO4)CC2=O)cc1 (centres undefined) | 91% (inactive)

SMILES | survival
Cc1ccc(C(=O)N2CCC(c3c[nH]c4ccccc34)(c3c[nH]c4ccccc34)CC2)cc1 | 87% (inactive)
COc1ccc(NC2=C(c3ccccc3)C(=O)c3ccccc32)cc1Cl | 116% (inactive)
Cc1ccc(-c2cn3nc(N4CCCC(C(=O)NCc5ccc(F)cc5)C4)sc3n2)cc1 (centres undefined) | 86% (inactive)
Cc1ccc(OC(=O)CSc2nnc(-c3ccco3)n2-c2ccccc2)cc1 | 52% (inactive)
CCCC(=O)Nc1ccc(NC(=O)c2sc3ccccc3c2Cl)cc1 | 109% (inactive)
COC(=O)C1=C(C)NC2=C(C(=O)c3ccccc32)C1c1cc2c(cc1Cl)OCO2 (centres undefined) | 82% (inactive)
CCc1c(C)sc(NC(=O)c2cc(-c3cccc(Cl)c3)on2)c1C#N | 69% (inactive)
COc1cccc2c1Oc1ncccc1N(C(=O)Nc1ccc(F)c(Cl)c1)C2 | 135% (inactive)
COc1ccc(Cl)cc1-n1nnc(-c2nsc(NC(=O)c3ccccc3Cl)n2)c1C | 23% (active)
CCOC(=O)c1ccccc1NC(=O)Nc1cc2c(cc1N1CCCCC1)n(C)c(=O)n2C | 76% (inactive)
Cc1ccc2nc(-c3ccc(Cl)c(NC(=O)COc4ccc([N+](=O)[O-])cc4)c3)oc2c1 | 54% (inactive)
COc1nc(-c2ccc(C)cc2)ccc1-c1noc(-c2ccccc2Br)n1 | 19% (active)
CC1CCCCN1CCCNC(=O)c1ccc2c(c1)sc1nc(-c3ccc(F)cc3)cn12 (centres undefined) | 29% (active)
Cc1ccc(C)c(NC(=O)c2cc(S(=O)(=O)NCCC3=CCCCC3)ccc2F)c1 | 52% (active)
CCOC(=O)C(CC)N1CCN(Cc2ccc(F)cc2)C(=O)C1=O (centres undefined) | 85% (inactive)
CCCOc1ccccc1Cn1c(=O)sc2ccccc21 | -2% (active)
COc1ccc(C)cc1S(=O)(=O)NCC(c1cccs1)S(=O)(=O)c1ccc(C)cc1 (centres undefined) | 69% (inactive)
O=C(Cc1ccccc1)Nc1sc2c(c1C(=O)Nc1ccccc1Cl)CCCCC2 | 47% (inactive)
CCC(=O)N1CCc2cc(CNC(=O)c3cccc(N(C)C)c3)ccc21 | 84% (inactive)
CCCCCC(=O)Nc1ccc(NC(=O)c2cc3ccccc3o2)c(OC)c1 | 68% (inactive)
O=C(NCc1cccc(Cl)c1)C1CCCN(c2nn3cc(-c4ccc(F)cc4)nc3s2)C1 (centres undefined) | 87% (inactive)
COc1ccccc1CNS(=O)(=O)c1ccc(-c2cc(C(F)(F)F)on2)s1 | 102% (inactive)
CCOCN(C(=O)Cn1c(C)nc2ccccc21)c1c(C)cccc1CC | 125% (inactive)
CN1CCc2nc3sc(C(=O)c4ccc(F)cc4)c(N)c3cc2C1 | 71% (inactive)

SMILES | survival
CCOC(=O)c1cc(-c2ccccc2)n(CCC(=O)NCCc2ccc(C)cc2)c1C | 71% (inactive)
Cc1ccc(Cn2nnc3sc4c(c3c2=O)CCC(C)C4)cc1 (centres undefined) | 54% (active)
COc1ccc(-c2nc(C)c(CCNC(=O)C(=O)Nc3c(C)cccc3C)s2)cc1OC | 85% (inactive)
Cc1ccc2c(C)c(C(=O)N(Cc3ccc(N(C)C)cc3)Cc3ccco3)oc2c1C | 87% (inactive)
Cc1ccc(C(C)C)c(OCCCn2c(=O)oc3ccccc32)c1 | -3% (active)
O=C(COCc1cc(-c2ccc3c(c2)OCO3)on1)Nc1cc(Cl)ccc1O | 60% (inactive)
COc1ccc(-n2nc3ccc(NC(=O)c4cccc(OCCC(C)C)c4)cc3n2)cc1 | 121% (inactive)
COc1ccc(NC(=O)Nc2nnc(C)s2)cc1 | 91% (inactive)
C=CCNC(=O)CN1CCC(n2c(C)nc3cc(C(F)(F)F)ccc32)CC1 | 95% (inactive)
CCOc1ccc(NC(=O)CC2C(=O)N(c3cccc(C)c3)C(=O)N2Cc2cccnc2)cc1 (centres undefined) | 55% (inactive)
COc1ccc(CNC(=O)Cn2ncc3c(=O)oc4ccccc4c32)c(OC)c1 | 89% (inactive)
COc1cc(-c2nc3cccc(C)n3c2Nc2ccc3c(c2)OCCO3)ccc1O | 76% (inactive)
CC(=O)ONC(=Nc1ccccc1C)c1nonc1N | 101% (inactive)
CCOc1ccc(-c2csc(-c3nc(-c4ccc(Br)s4)cs3)n2)cc1 | 83% (inactive)
CCCSc1ncc(Cl)c(C(=O)Nc2scc(-c3ccc(C)cc3)c2C(=O)OCC)n1 | 62% (inactive)
Cc1ccc(C)c(NC(=O)CCOc2ccccc2)c1 | 77% (inactive)
Cc1ccnc(NC(c2cc(C)ccc2O)c2ccc3cccnc3c2O)c1 (centres undefined) | 4% (active)
COc1ccc(CNC(=O)CCCCCn2c(=O)[nH]c3ccccc3c2=O)cc1 | 86% (inactive)
CCOc1ccc(S(=O)(=O)NCCc2sc(-c3ccc(C)cc3)nc2C)cc1 | 102% (inactive)
Cc1ccccc1/C=C(\C#N)c1nc(-c2ccc(Cl)cc2)cs1 | 14% (active)
Cc1ccc(S(=O)(=O)CCC(=O)Nc2ccc(Br)cc2C)cc1 | 85% (inactive)
CCOCCCn1c(SCC(=O)Nc2ccccc2CC)nc2ccccc2c1=O | 80% (inactive)
CCOc1ccc(NC(=O)Cn2c(CCC(=O)O)ccc2-c2ccc(C)cc2)cc1 | 65% (inactive)
CCN(CC)S(=O)(=O)c1ccc(NC(=O)c2ccccc2)cc1 | 77% (inactive)

SMILES | survival
c1ccc(Nc2nc(N3CCCCC3)nc(N3CCCCC3)n2)cc1 | 106% (inactive)
COc1ccc(-c2cnc(NCc3ccc(C)cc3)n2C)cc1 | 121% (inactive)
O=C(CSc1nc2c([nH]c3ccccc32)c(=O)n1-c1cccc(C(F)(F)F)c1)N1CCc2ccccc21 | 78% (inactive)
Cn1c(/C(C#N)=C/C2CC=CCC2)nc2ccccc21 (centres undefined) | 78% (inactive)
COCC(=O)Oc1c(Sc2ccc(C)cc2)c(C)nn1C(C)(C)C | 78% (inactive)
O=C(Cn1c(=O)n(-c2ccccc2Cl)c(=O)c2sc3ccccc3c21)N1CCCC1 | 80% (inactive)
COc1ccc2c(c1)CC(C(=O)NCCN1CCN(c3cccc(C)c3C)CC1)CO2 (centres undefined) | 76% (inactive)
COc1ccccc1N1CCN(c2cc(C)nc3nc(-c4ccc(Cl)cc4)nn23)CC1 | 38% (active)
COc1ccc(-c2noc(-c3ccc(NCC4CCCO4)c([N+](=O)[O-])c3)n2)cc1OC (centres undefined) | 54% (inactive)
CCN(CC)C(=O)CSc1nc(-c2ccccc2)cc(-c2ccc(OC)cc2)c1C#N | 45% (active)
COc1ccc(NC(=O)c2cc(-c3ccccc3O)no2)cc1 | 69% (inactive)
Cc1noc(C)c1S(=O)(=O)Nc1ccc(C(=O)Nc2ccc(Br)cc2)cc1 | 36% (active)
COc1ccc(CNC(=O)c2ccc3nc(CCc4ccccc4)oc3c2)c(OC)c1 | 135% (inactive)
O=C(NCc1ccccc1)c1ccc2c(c1)sc1nc(-c3ccc(F)cc3)cn12 | 101% (inactive)
COc1cc2c(-c3ccccc3Cl)nc3c(c(C)nn3-c3ccccc3)c2cc1OC | 57% (inactive)
Cn1ccc2cc(S(=O)(=O)N3CCCN(C(=O)Nc4ccccc4Br)CC3)ccc21 | 67% (inactive)
Cn1c(=O)c2c(-c3ccc(Br)cc3)n(Cc3ccc(F)cc3)cc2n(C)c1=O | 49% (active)
Cc1ccc(NC(=O)C2CCN(S(=O)(=O)c3c(C)noc3C)CC2)cc1C | 91% (inactive)
Cc1cccc(N2CCN(S(=O)(=O)c3nnc(NC(=O)c4ccc(Cl)cc4)s3)CC2)c1 | 54% (inactive)
Cc1ccc(-c2nc(S(=O)(=O)c3ccc(Cl)cc3)c(N3CCCCC3)o2)cc1 | 11% (active)
CCOC(=O)/C(C#N)=C/C1=C(N)CC(C)(C)OC1 | 95% (inactive)
CC1CCc2c(sc(NC(=O)c3cc4nc(-c5ccc(Cl)cc5)cc(C(F)(F)F)n4n3)c2C#N)C1 (centres undefined) | 91% (inactive)

Reference: PubChem BioAssay AID463173 (ICCB-Longwood Screening Facility, Harvard Medical School, 2010)
